# Screens: PubChem, The Scripps Research Institute Molecular Screening Center
# hcDAF12 agonist: H. contortus DAF-12 activation, primary screen | HEK293 hcDAF-12 lit1-tk-luc reporter, luminescence; 0% DMSO, 100% Δ7-dafachronic acid | activation, % at 6.8 µM | 370,000 compounds, 1.4% hits | AID 652067;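 active = activation above the mean of all tested compounds plus 3 SD, cut at about 5.5% in these data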;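 also: 100% = response to 3 µM Δ7-dafachronic acid high control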
# hgDAF12 agonist: hgDAF-12 agonism, primary luciferase screen | HEK293 GAL4-hgDAF12 UAS-luciferase reporter, agonist luminescence; normalized to butyrate control | activation, % at 6.8 µM | 370,000 compounds, 1.8% hits;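 active = activation above a cutoff set at the mean of all screened compounds plus 3 SD, cut at about 10% in these data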;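 also: 0% = DMSO wells and 100% = sodium butyrate wells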
# SMARCA2 act: activators of SMARCA2 function; AID 652017; activation, % at 9.1 µM; 370,000 compounds, 1% hits; MG213 cells, MMTV-luciferase reporter, dexamethasone, overnight; in the data active = activation above about 7.8%;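 also: 0% = vehicle wells and 100% = reference activator wells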
# DAX1 inh-1: NR0B1 (DAX1) inhibition; HEK293 Gal4-DAX1 luciferase reporter, luminescence; inhibition, % at 6.75 µM; 340,000 compounds, 0.99% hits; AID 504766;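 active = inhibition above the mean over all tested compounds plus 3 SD, cut at about 4.2% in these data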;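 also: 0% = DAX1-transfected cells with DMSO and 100% = empty-vector control cells with DMSO; inhibition shows as a rise in luminescence from relieved DAX1 repression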
# ssDAF-12 act: activators of S. stercoralis DAF-12 nuclear receptor. HEK293 ssDAF-12/GRIP1 lit1-tk-luc reporter, luminescence; % of 3 µM dafachronic acid response. activation, % at 6.8 µM. 370,000 compounds, 1% hits. AID 652126;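 active = activation above the mean over all tested compounds plus 3 SD, cut at about 0.9% in these data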;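 also: 0% = DMSO-only wells and 100% = 3 µM delta7-dafachronic acid wells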
# DAX1 inh-2: blocks DAX1 repression of SF-1 activated StAR promoter; HEK293T StAR-luciferase reporter, SF-1/DAX-1 repression relief; AID 652010; inhibition, % at 6.8 µM; 370,000 compounds, 1.1% hits;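 active = inhibition above the mean over all tested compounds plus 3 SD, cut at about 3.6% in these data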;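 also: 0% = DAX-1 cells with DMSO and 100% = cells lacking DAX-1 with DMSO; higher inhibition means more luminescence from relief of DAX-1 repression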
# hgDAF12 conf: confirmation of H. glycines DAF-12 agonists; shares compounds with hgDAF12 agonist; activation, % at 6.8 µM; 3,300 compounds, 80% hits; HEK293 GAL4-hgDAF12 luciferase reporter, agonist mode; percent of butyrate response;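 active = mean activation over triplicate wells above the hit cutoff derived from the earlier primary screen, cut at about 11% in these data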;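 also: 0% = DMSO low control and 100% = 2 mM sodium butyrate high control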
# LXRb DAF12 ctr: LXR-beta agonism as DAF-12 counter-screen; AID 743051; activation, % at 6.8 µM; shares compounds with hgDAF12 agonist; 3,300 tested, under 10 active; HEK293 Gal4-LXR luciferase reporter, 24 h;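 active = mean activation of the triplicate above a set limit carried over from the primary screen, none filed active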
# Target sequence (P55055 whole entry, looked up, the tested form may be a part): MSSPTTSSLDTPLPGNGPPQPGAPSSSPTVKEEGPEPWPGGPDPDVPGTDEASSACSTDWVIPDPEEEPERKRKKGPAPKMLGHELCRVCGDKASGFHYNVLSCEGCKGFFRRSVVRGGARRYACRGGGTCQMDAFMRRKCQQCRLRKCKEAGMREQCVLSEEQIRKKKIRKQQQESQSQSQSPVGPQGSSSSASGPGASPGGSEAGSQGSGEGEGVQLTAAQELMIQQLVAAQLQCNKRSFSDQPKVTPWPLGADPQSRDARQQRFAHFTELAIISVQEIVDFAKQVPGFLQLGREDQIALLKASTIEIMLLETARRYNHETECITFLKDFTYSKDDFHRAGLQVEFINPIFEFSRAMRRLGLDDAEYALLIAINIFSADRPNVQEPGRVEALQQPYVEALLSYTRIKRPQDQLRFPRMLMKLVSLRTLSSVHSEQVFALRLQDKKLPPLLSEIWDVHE
# Starred values were filed as active, the others as inactive; / = not tested or not shown. An excerpt weighted towards active compounds, which were near 4.8% of everything screened.
SMILES,hcDAF12 agonist,hgDAF12 agonist,SMARCA2 act,DAX1 inh-1,ssDAF-12 act,DAX1 inh-2,hgDAF12 conf,LXRb DAF12 ctr
Cc1nnc(NC(=O)C2=COCCO2)s1,0.9,2.3,-0.4,-0.3,-0.9,2.3,/,/
Cc1cc(OCC(=O)N2CCOCC2)ccc1[N+](=O)[O-],3.8,15.1*,0.2,5.2*,0.0,1.9,8.3,0.2
C/C(=N/NC(=O)c1ccccc1)C1=C(O)CC(C)(C)CC1=O,3.5,14.3*,4.7,1.9,-0.9,1.8,3.2,0.2
O=S1(=O)CC(N2CCN(c3ccccn3)CC2)CN1Cc1ccccc1 (stereo not given),-0.1,-0.6,-3.6,/,-1.0,1.1,/,/
O=C(Nc1ccc2nc(-c3ccccn3)c(-c3ccccn3)nc2c1)N1CCOCC1,-1.0,14.8*,-1.4,-0.5,-1.1,-0.1,-0.1,0.1
Cc1nnc(NC(=O)c2sc3ccccc3c2Cl)s1,4.5,16.4*,4.9,-3.9,0.2,3.1,11.2*,0.6
CCCC1CCC(c2ccc(OCC)cc2)=CC1=O (stereo not given),0.8,14.1*,0.4,3.3,-0.3,1.5,15.7*,0.8
CC(=O)N1c2ccc(S(=O)(=O)NCC3CCC(C(=O)N4CCCC(C)C4)CC3)cc2CC1C (stereo not given),-2.0,-3.9,-2.0,-0.7,-0.9,-0.6,/,/
c1ccc(-c2nc3ccccc3s2)nc1,3.1,13.2*,0.6,4.3*,0.6,3.2,18.3*,0.8
Cc1ccc(S(=O)(=O)N2CCN(CC(=O)NCC3(N4CCOCC4)CCCCC3)CC2)cc1,1.5,0.1,-1.6,-1.2,-1.0,1.1,/,/
CCOc1ccc(-c2cc(C(=O)N3CCC(C)CC3)c3ccccc3n2)cc1,-0.2,2.4,1.0,0.4,-0.5,1.6,/,/
O=C(N/N=C\c1cccc(Cl)c1)c1n[nH]c2c1CCCC2,2.0,13.8*,4.7,1.4,-1.4,3.4,11.3*,0.7
O=C(Nc1ccc2c(c1)OCCO2)c1ccc(Cl)cc1,4.8,15.3*,5.5,1.7,0.6,1.5,14.8*,0.9
Nc1ccc(-c2nc3ccccc3s2)cn1,4.7,14.1*,6.0,2.5,0.6,2.0,20.4*,0.6
Clc1c(CSc2nc3ccccc3o2)nc2sccn12,4.6,24.4*,1.1,3.0,0.5,4.1*,20.1*,0.6
Cc1ccc(N)c([N+](=O)[O-])c1,1.1,0.6,-4.9,1.6,-0.7,1.5,/,/
O=C(N/N=C/c1cccs1)c1ccc2c(c1)OCO2,6.3*,13.9*,1.7,0.9,1.9*,3.8*,13.0*,0.9
CN(C)CCNc1ncnc2c1ncn2[C@H]1CN(Cc2cccnc2)C[C@@H](CO)O1,0.5,23.7*,-5.3,/,-0.9,1.0,-1.1,0.0
C[C@@H]1ON(C)[C@H]2C[C@H]3c4cc(-c5cc6ccccc6o5)ccc4CCN3C[C@@H]12,1.9,13.4*,6.0,/,-0.2,3.7*,7.9,0.4
CSc1ccccc1NC(=O)c1noc(C)c1[N+](=O)[O-],-1.0,-4.5,-2.5,0.4,-0.5,-0.5,/,/
COc1ccc(CNC(=S)Nc2ccccc2)cc1,-1.6,2.2,4.4,0.3,-0.6,-0.6,/,/
Cc1ccc(NC(=O)CCc2c(C)nn(-c3ccc(N4CCCCC4)nn3)c2C)cc1C,-1.4,2.9,6.1,0.8,-0.9,2.4,/,/
Cc1ccc(C(=O)NC2=NCCS2)cc1Cl,/,/,/,4.0,/,/,/,/
C=CCN1[C@H](COCc2ccccc2)C=CS1(=O)=O,-0.4,-1.0,-1.8,/,-0.9,-1.0,/,/
CS/C(N)=N/N=C/c1cc(C)ccc1O,5.0,17.7*,3.2,4.3*,-0.5,2.3,13.8*,1.0
O=C(c1ccc2nc(Cc3cccc(Cl)c3)oc2c1)N1CCC(O)CC1,0.1,-0.4,-1.1,0.3,-0.5,-0.3,/,/
